# Data taken from PubChem BioAssay AID1069 (NMMLSC, 2008).
# The source made the active and inactive calls.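 Rule for the calls: active = high combined rank on largest and smallest cell-count-weighted shift across three tests, rank score above 45, floors 50 and 25 (some results past the limit were not filed as active); inactive = the rest.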
# Test: LNCaP granularity increase inducers, single-point recheck – cell-based, side scatter shift, flow cytometry, confirmation (AID 1069);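 note: LNCaP human prostate cancer cells in low-serum medium with charcoal-stripped FBS; percent of cells with raised granularity gated so DMSO controls show 10%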
# Conditions: LNCaP differentiation, 4 d, stronger effect = higher value
Compound,side scatter shift (at 100 µM),"side scatter shift (side scatter shift, at 10 µM)"
CC1(C)CC(=O)c2cc(OCC(=O)NCCCN3CCN(c4ccccc4F)CC3)ccc2O1,27.3% (inactive),6.5%
O=c1c2ccccc2nnn1CSc1nnc2sc3ccccc3n12,15.6% (inactive),4.8%
Cc1ccc(C)c2[nH]c(=O)c(CN(CCN3CCCC3)C(=O)Nc3cccc(Cl)c3)cc12,20% (inactive),49.6%
CCN(CC)CCCNC(=O)c1cc(-c2ccc(Cl)c(Cl)c2)on1,22.7% (inactive),36.7%
c1cncc(-c2nc3ccccc3o2)c1,10.2% (inactive),2.9%
CCc1ccc(-c2nc(CN3CCC(C(=O)NCCc4ccc(OC)c(OC)c4)CC3)c(C)o2)cc1,35.3% (inactive),21%
CCc1ccc(-c2nc(CN3CCCC(C(=O)NCCc4ccc(OC)c(OC)c4)C3)c(C)o2)cc1 (configuration not stated),25% (inactive),17.3%
CCc1nnc(NC(=O)CSc2nc3ccccc3s2)s1,5.7% (inactive),5%
CCOC(=O)c1sc2ncnc(N3CCN(c4ccc(OC)cc4)CC3)c2c1C,25% (inactive),9.55%
O=C(Cn1cnc2ccccc2c1=O)NCCC(=O)N1CCN(c2ccccc2)CC1,17.1% (inactive),4%
CCCS(=O)(=O)N1CCCC(C(=O)NCCCN2CCN(c3cccc(Cl)c3)CC2)C1 (configuration not stated),17% (inactive),6.55%
Nc1ccccc1NC(=O)c1ccccc1N,5.9% (inactive),2.1%
CCOC(=O)C1=C(O)CCn2c1nc1ccccc12,18% (inactive),3.3%
CCN(CCNC(=O)C1CCN(Cc2nc(-c3ccc(Cl)cc3)oc2C)CC1)c1ccccc1,25% (inactive),26.4%
Cc1oc(-c2ccccc2F)nc1CN1CCC(C(=O)NCc2cccnc2)CC1,8.3% (inactive),3.9%
CCCS(=O)(=O)N1CCCC(C(=O)NCCCN2CCN(c3ccccc3F)CC2)C1 (configuration not stated),35.5% (inactive),5.95%
N=c1n(CCN2CCCCC2)c2ccccc2n1CC(O)COc1ccccc1 (configuration not stated),20% (active),50.2%
CCN(CC)CCCNc1oc(-c2cccc(Cl)c2)nc1C#N,21.9% (inactive),32.5%
COc1ccc(-c2nc(CN3CCC(C(=O)N4CCc5ccccc54)CC3)c(C)o2)cc1OC,12.5% (inactive),2.7%
N=c1n(CCO)c2ccccc2n1CCOc1ccc(Cl)cc1Cl,22.2% (inactive),8.75%
Cn1c(C(=O)NCCN2CCN(c3ccccc3F)CC2)cc2c(=O)n(C)c3ccccc3c21,50% (inactive),7.7%

Compound,side scatter shift (at 100 µM),"side scatter shift (side scatter shift, at 10 µM)"
CCOC(=O)C1=C(C)N=c2s/c(=C\c3ccncc3)c(=O)n2C1c1ccc2c(c1)OCO2 (configuration not stated),47.1% (inactive),6.4%
COc1ccc(OC)c(N=Cc2c(O)[nH]c3ccccc23)c1,7.2% (inactive),6.1%
CCCc1ccc(Oc2cn[nH]c2-c2ccc(O)c(C)c2O)cc1,40% (inactive),4.85%
CCCOc1ccccc1C1CC(=O)Nc2cc3c(cc21)OCO3 (configuration not stated),16.7% (inactive),22.1%
COc1ccc(Cl)cc1N1CCN(CCNC(=O)Nc2ccccc2C)CC1,16.7% (inactive),3.25%
Cc1cc(N2C(=O)C3C4C=CC(C4)C3C2=O)ccc1Br (configuration not stated),9.6% (inactive),16.5%
COC(=O)c1ccc2c(=O)n(Cc3ccco3)c(SCC(=O)Nc3ccc(C)c(Cl)c3)nc2c1,21% (inactive),10.6%
CCN(CCCNS(=O)(=O)c1ccc2c(c1)oc(=O)n2C)c1cccc(C)c1,22.2% (inactive),4.85%
COc1ccc(CN2C(=O)C(O)(CC(=O)c3c(C)n[nH]c3C)c3ccccc32)cc1OC (configuration not stated),9.9% (inactive),6.45%
O=C(NCCCN1CCN(c2ccccc2F)CC1)C1CCC(=O)N1C1CCCC1 (configuration not stated),5% (inactive),2.35%
CCOC(=O)c1c(-c2ccc(C)o2)csc1NC(=O)CN1CCN(CC)CC1,22.2% (inactive),8.3%
CCc1ccc(-c2nc(CN3CCC(C(=O)N4CCN(c5ccccn5)CC4)CC3)c(C)o2)cc1,30% (inactive),32.4%
COc1cc2c(C(=O)NCCCN3CCN(c4cccc(Cl)c4)CC3)cn(C)c(=O)c2cc1OC,53.3% (inactive),15.4%
COc1ccc(-n2nnnc2SCC(=O)c2ccc(O)c(O)c2)cc1,0% (inactive),2.75%
COC(=O)Nc1sc2c(c1C(N)=O)CCCCCC2,10% (inactive),5.65%
CCOC(=O)N1CCC(NC(=O)c2cc3c(-c4ccccc4F)nn(C)c3s2)CC1,3.3% (inactive),3.9%
O=C(Nc1ccc2oc(Cc3ccc(Cl)cc3)nc2c1)c1cccnc1,17.6% (inactive),6.7%
Cc1ccc(-c2noc(CCC(=O)NCCCN3CCN(c4ccc(F)cc4)CC3)n2)cc1,0% (inactive),17.4%
COc1ccc(CCNC(=O)C2CCN(Cc3nc(-c4ccccc4F)oc3C)CC2)cc1OC,9% (inactive),8.85%
Cn1cc(CNC(=O)C2c3ccccc3Oc3ccccc32)cn1,7.3% (inactive),3%
